# Source: PubChem BioAssay (several laboratories)
# ARNT-TACC3 inh – disruptors of human ARNT/TACC3 interaction; Q9Y6A5; AlphaScreen His-ARNT PAS-B/GST-TACC3 binding, luminescence; TACC3 fragment carries E629A point mutation; inhibition, % at 9.99 µM; 390,000 tested, 0.66% active;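 active means mean inhibition of replicates at least 50% and at least half of replicates each reaching 50%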
# HIF act – HIF pathway transcriptional activation; 300,000 tested, 0.32% active; activation, % at 7.5 µM (by protocol); U2OS HRE-luciferase reporter, luminescence; normalized: DMSO 0%, desferrioxamine 100%; AID 1910;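 active means mean activation of at least 10% of the iron chelator positive control signal, with at least half of replicates also reaching 10%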
# HSF1 activator – increases HSF-1 driven luciferase reporter signal | NIH3T3-HGL HSF-1 luciferase reporter, MG132, 8 h; 100% = twice DMSO control signal | activation, % at 9 µM | 300,000 tested, 1.7% active;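 active means mean replicate activation of at least 50% with a set share of replicates each reaching 50%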
# HSP90 inh – blocks HSP90-mediated luciferase refolding in reticulocyte lysate | Rabbit reticulocyte lysate, luciferase refolding luminescence, 3 h | inhibition, % at 5.6 µM | 290,000 tested, 0.91% active | AID 1789;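 active means inhibition above the screen-wide mean plus 3 SD, computed separately per campaign, cut at about 16% in these data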;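 further: inhibitors lower the luminescence because luciferase stays unfolded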
# HSF1 inhib – HSF1 inhibition; activity change, negative = inhibition, % at 7.5 µM (by protocol); NIH3T3-HGL HSE-luciferase, MG132-induced, luminescence 8 h; stronger effect = lower value; AID 2098; 300,000 tested, 0.77% active;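 active means more than half of replicate wells show activity change below -50%, luminescence cut by over half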;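 further: luciferase reports HSF-1 transcriptional activity via heat shock element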
# A number is an active result; n = inactive; u = inconclusive; x = not tested or not shown; ! = repeats disagree. Most compounds without a hit are left out; they make up all but 3.1% or so of the library.
SMILES,ARNT-TACC3 inh,HIF act,HSF1 activator,HSP90 inh,HSF1 inhib
S=C1Cc2ccccc2N1,n,n,n,n,-77
Cc1ccc(NC(=O)CSc2ccc(-c3ccccn3)nn2)c(C)c1,n,n,n,n,n
COc1ccc(OC)c(NC2c3ccccc3C(=O)N2Cc2ccc3c(c2)OCO3)c1 (stereo not given),n,n,51,n,n
Cc1cc(C)n(-c2cc(=O)n(C)c(=O)n2C)n1,n,n,67.3,n,n
C[n+]1c2cc(N)ccc2cc2ccc(N)cc21,28!,x,x,x,x
COc1ccccc1OCc1nnc(SCCN2CCOCC2)o1,n,n,58,n,n
C[C@H]1CN([C@@H](C)CO)C(=O)c2cc(NC(=O)Cn3cnnn3)ccc2O[C@@H]1CN(C)Cc1ccc(Oc2ccccc2)cc1,n,x,x,x,x
Cc1cccc(CS(=O)(=O)c2ncc(Cl)c(C(=O)Nc3c(C)cccc3C)n2)c1,n,n,482,n,n
C[C@H](CO)N1C[C@H](C)[C@@H](CN(C)C(=O)c2ccccc2)OCCCC[C@H](C)Oc2ccc(NS(=O)(=O)c3ccccc3)cc2C1=O,n,x,x,x,x
N#Cc1cccc(-c2nnc(SCc3ccccc3C#N)o2)c1,n,n,u,n,n
Cc1cc(C)c(NC(=O)COC(=O)c2cccc3c2C(=O)c2ccccc2C3=O)c(C)c1,n,n,n,n,n
COCCNC(=O)c1cc(-c2ccc(-c3ccccc3)cc2)nc2ccccc12,n,n,64.5,n,n
COc1ccc(S(=O)(=O)N(C)C[C@H]2OCCCC[C@H](C)Oc3ccc(NS(C)(=O)=O)cc3C(=O)N([C@@H](C)CO)C[C@@H]2C)cc1,n,x,x,x,x
C#CCOCCOCCOCCNc1nc(N2CCN(C(=O)[C@H](Cc3ccc(O)cc3)n3cc([C@@H](N)C(C)CC)nn3)CC2)nc(N2CCN(C(=O)[C@H](Cc3cc4ccccc4[nH]3)n3cc([C@@H](N)C(C)CC)nn3)CC2)n1 (stereo not given in full),n,n,n,n,n
CCN(CC)C(=O)c1cc(-c2ccc(Br)cc2)on1,n,n,58,n,n
C[C@H]1CN([C@@H](C)CO)S(=O)(=O)c2ccc(C#Cc3cccc(F)c3)cc2O[C@H]1CN(C)S(=O)(=O)c1ccccc1F,n,x,x,x,x
Clc1cccc(/C=N\Nc2nccs2)c1,n,n,143,n,n
O=C(COc1ccc2c(c1)CCC2)NCc1ccccc1,n,n,n,n,n
Cn1c(SCc2ccc(C#N)cc2Cl)nc2ccccc21,n,n,93,n,n
Cc1ccc2sc(N(CCCN(C)C)C(=O)CCS(=O)(=O)c3ccccc3)nc2c1C,n,n,111,n,n
C[C@@H](NC(=O)C(=O)c1c[nH]c2ccccc12)c1ccccc1,n,n,n,x,n
N/C(=N\OC(=O)COc1ccc2ccccc2c1Br)c1cccnc1,x,n,n,n,n
Cc1cccc(NC(=S)NNC(=O)c2sccc2C)c1,n,n,57,n,n
N=c1c(C(=O)NCc2ccco2)cc2c(=O)n3ccccc3nc2n1CCc1ccccc1,n,n,n,n,n
Cc1cc(C)c(Nc2cc(S(=O)(=O)O)c(N)c3c2C(=O)c2ccccc2C3=O)c(C)c1,54.6,x,x,n,x
SMILES,ARNT-TACC3 inh,HIF act,HSF1 activator,HSP90 inh,HSF1 inhib
CCCCC(=O)N/N=C/c1ccc(Sc2cccc3cccnc23)o1,54,n,n,n,n
Cc1onc(-c2ccccc2)c1C(=O)N=C(N)c1ccc(C(F)(F)F)cc1,n,n,82,n,n
CCOC(=O)Cc1cc(=O)c2cc(C)ccc2[nH]1,n,n,n,n,-68
COc1ccc(N=C2C(=Nc3ccc(OC)cc3)N(c3ccc(OC)cc3)C(=S)N2C(=O)c2ccc(OC)cc2)cc1,n,n,65,n,n
COC(=O)c1ccccc1NC(=O)c1cccs1,n,n,n,n,n
O=C(C[C@@H]1CC[C@@H]2[C@H](COC[C@@H](O)CN2S(=O)(=O)c2cccc(F)c2)O1)Nc1ccccc1,n,x,x,x,x
Cc1ccc2nc(C)c(Cl)c(=O)n2c1,n,n,n,n,n
CC(C)c1nc2ccc(NC(=O)C3CCCCC3)cc2[nH]1,n,x,x,n,x
Cc1cc(Sc2ncnc(N)c2[N+](=O)[O-])ncn1,n,n,65,n,n
C#CCOCCOCCOCCNc1nc(N2CCN(C(=O)C(CCC(=O)O)n3cc(C(N)CC(C)C)nn3)CC2)nc(N2CCN(C(=O)C(Cc3cc4ccccc4[nH]3)n3cc(C(N)Cc4ccc(O)cc4)nn3)CC2)n1 (stereo not given),46,n,n,n,n
COc1ccc(N2CCN(CCCNC(=O)C(=O)c3c[nH]c4ccccc34)CC2)cc1,48,n,n,n,n
N/C(=N\OC(=O)COc1ccc(Cl)cc1Cl)c1ccccn1,n,n,74,n,n
CCN(CC)S(=O)(=O)c1ccc(/C=C/C(=O)O)cc1,n,n,n,n,n
Cc1ccc(NC(=O)C2=C(c3ccccc3)S(=O)(=O)CCS2(=O)=O)cc1,n,n,n,n,-75
O=C(NCC[C@@H]1CC[C@@H](NS(=O)(=O)c2ccccc2)[C@H](CO)O1)c1ccccc1F,n,x,x,x,x
Cc1nc2nc(-c3ccccc3)[nH]n2c(=O)c1Cc1ccccc1,n,x,x,n,x
CN(C)CCOCCOc1ccc(Cl)cc1C(C)(C)C,n,n,n,n,n
Cc1ccc(-c2ccc(=O)[nH]n2)cc1,n,n,55.3,n,n
CO[C@@H]1CN(C)C(=O)c2cc(NS(=O)(=O)CC(F)(F)F)ccc2OC[C@@H](C)N(CC2CCCCC2)C[C@@H]1C,n,x,x,x,x
COc1ccc2c(CC(=O)N3CCc4ccccc43)coc2c1,n,n,104,n,n
COC(=O)C[C@H]1C[C@@H]2c3cc(N(C)C)ccc3O[C@@H]2[C@@H](CO)O1,45,x,x,x,x
CC(Cc1cccs1)NC(=O)Nc1ccc(Cl)cc1 (stereo not given),x,n,62,n,n
COc1ccc(NC(=O)c2sccc2C)c([N+](=O)[O-])c1,n,n,74,n,n
Cc1ccc(S(=O)(=O)N(C)C[C@H]2Oc3ncc(-c4ccncc4)cc3C(=O)N([C@@H](C)CO)C[C@@H]2C)cc1,n,x,x,x,x
Cc1cccc(NC(=S)N2CCN(C(=O)c3ccco3)CC2)c1C,n,n,61,n,n
SMILES,ARNT-TACC3 inh,HIF act,HSF1 activator,HSP90 inh,HSF1 inhib
CCc1ccccc1NC1=CC(=O)CC(C)(C)C1,n,n,n,n,n
O=C(NCC1CCCO1)C(c1ccncc1)N(Cc1cccs1)C(=O)Cn1nnc(-c2ccc(F)cc2)n1 (stereo not given),n,n,n,n,n
COc1ccc(NC(=O)N(C)C[C@H]2Oc3c(NC(=O)c4cnccn4)cccc3C(=O)N([C@@H](C)CO)C[C@H]2C)cc1,n,x,x,x,x
COCc1cn(CC[C@H]2CC[C@@H](NC(=O)c3ccncc3)[C@@H](CO)O2)nn1,n,x,x,x,x
O=C(CCl)N(c1ccc(Cl)cc1)c1c[nH]c2ccccc12,n,n,n,n,-93
O=C(/C=C\c1ccccc1)Oc1cccc2cccnc12,x,n,n,n,n
CC1CCN(c2ncnc3c2cnn3-c2ccccc2)CC1,n,n,57,n,n
Cc1nc(Nc2ccccc2)sc1C,n,n,n,n,-52
